An excerpt weighted towards active compounds, which were near 6.6% of everything screened.
HT1080-NT tox – kills 2HG-producing HT-1080-NT fibrosarcoma cells | AID 686970 | 360,000 tested, 1.6% active | Potency, µM (doses to about 46.1 µM), for inactives: at the top dose activity, negative = less viability, hits mostly cytotoxic | HT-1080-NT fibrosarcoma viability, CellTiter-Glo ATP luminescence, 48 h;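 further: NT is the 2HG producing partner of a matched IDH1 knockdown line; 0% = DMSO-treated cells and -100% = media-only wells without cells; nearly all actives have a fitted effect of over 55% in size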
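Read-out is CellTiter-Glo luminescence after 10 minutes at room temperature, following 48 hours' compound treatment of HT-1080-NT cells (750 cells/well, RPMI, 5% FBS, 37 degrees C).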
HepG2 tox – HepG2 cytotoxicity, counter-screen for TGF-b inhibitors; HepG2 CAGA-GFP viability, ATP luminescence, 18 h; Potency, µM (titrated, usually from 46.1 µM), without a hit: top-dose activity change, negative = cytotoxicity, actives largely listed as cytotoxic; 410,000 tested, 0.76% active
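HepG2 CAGA-GFP cells (1000/well, DMEM with 1% FBS) received compound, then TGF-beta at 500 pg/mL final, and were incubated 18 hours at 37 degrees C. Viability was read by CellTiter-Glo luminescence. Media-only wells were set as complete cell-killing and DMSO as no toxicity.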
KB-V1 cytotox – kills drug-selected multidrug resistant KB-V1 cells; 400,000 tested, 3.4% active; Potency, µM (highest dose often 46.1 µM), hits mostly cytotoxic; AID 1347076; KB-V1 MDR cells viability, CellTiter-Glo, 72 h; further: on the % scale 0 is the no-effect control and ±100 the full control effect; nearly all actives have a fitted effect of over 60% in size
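Luminescent ATP read-out (CellTiter-Glo, 10 min) measures survival of drug-selected KB-V1 MDR cells after 72 h, 37 degrees C compound exposure. Medium: phenol-red-free DMEM, 10% FBS. Values from fitted concentration-response curves.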
TGFb SMAD3 inh – TGF-b pathway inhibition; 410,000 tested, 1.2% active; HepG2 CAGA-GFP TGF-b/SMAD3 reporter, GFP fluorescence, 18 h; TGF-beta stimulated, 500 pg/mL final; Potency, µM (highest dose often 46.1 µM), for inactives: at the highest dose activity, negative = inhibition, usual class: inhibitors; further: on the % scale 0 is the no-effect control and ±100 the full control effect; nearly all actives have a fitted effect of over 65% in size
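Using HEPG2 CAGA-GFP reporter cells at 1000 cells/well, we pinned test compounds, stimulated with recombinant TGF-beta (500 pg/mL final) and measured total well GFP after 18 h.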
HT1080 IDH1KD tx – toxicity to HT-1080 IDH1 knockdown cells (counter line). AID 686971. HT-1080 IDH1 knockdown viability, ATP luminescence, 48 h. Potency, µM (titrated, usually from 46.1 µM), for the others: at the top dose activity, negative = toxicity, hits mostly cytotoxic. 360,000 tested, 2% active;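 further: 0% = DMSO wells and -100% = cell-free medium wells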
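Viability of IDH1-knockdown HT-1080 fibrosarcoma cells was assessed by CellTiter-Glo after 48 h at 37 °C with titrated compound; concentration-effect curves were classified by fit quality and response size.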
KB-3-1 tox – kills parental KB-3-1 adenocarcinoma cells | KB-3-1 viability, CellTiter-Glo ATP luminescence, 72 h | Potency, µM (doses to about 46.1 µM), actives largely listed as cytotoxic | 400,000 tested, 1.4% active | AID 1347075; further: on the % scale 0 is the no-effect control and ±100 the full control effect; nearly all actives have a fitted effect of over 60% in size
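Cytotoxicity measured as CellTiter-Glo luminescence after 72 h at 37 C. Compound titrations were pinned onto drug-naive KB-3-1 parental adenocarcinoma cells grown in DMEM with 10% FBS, and normalized data fitted to concentration-response curves.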
* marks the source's active call; other numbers are inactive results; i = inactive; ? = inconclusive; . = no result shown; [ ] = another dose, or the depositor's remark. The call rests on the fitted dose curve; in most records, active means well fitted curve in the direction sought with a large enough effect; inconclusive means small, poorly fitted or top-dose-only effect, or another doubt; inactive means no such curve, though single readings can be large; an effect the other way counts as inactive or inconclusive. Potency means the concentration at half of the fitted maximal effect.

SMILES | HT1080-NT tox | HepG2 tox | KB-V1 cytotox | TGFb SMAD3 inh | HT1080 IDH1KD tx | KB-3-1 tox
CCN1CCCC1CNc1ncnc2c1[nH]c1ccc(Cl)cc12 (centres undefined) | 15µM* | -40% | ? | -28% | ? | ?
O=C(c1ccc2c3n(nc2c1)-c1ccccc1CO3)N1CCOCC1 | 8.2µM* | 7.9µM* | ? | -9% | 23µM* | 7.3µM*
CCOC(=O)c1c(C)nc2sc3c(=O)n(-c4ccc(OC)cc4)cnc3c2c1-c1ccc(OC)cc1 | 7% | -4% | i | -2% | -4% | i
Nc1nc(SCc2nc(-c3ccccc3)no2)[nH]c(=O)c1-c1ccccc1 | -13% | -7% | 18µM* | -2% | -17% | i
CC(C)(C)C(=O)Nc1cccc(C(=O)OCc2cc(=O)n3nc(C4CCCCC4)sc3n2)c1 | . | 2% | . | ? | . | .
O=[N+]([O-])c1ccc(O/N=[N+](\[O-])N2CCCC2)c([N+](=O)[O-])c1 | . | -82% | . | ? | . | .
N=C1C(c2nc3ccccc3[nH]2)=C(O)CN1c1ccc(CC(=O)O)cc1 | 20% | 4% | i | 3% | 14% | i
COC(=O)c1ccc(C)c(NS(=O)(=O)c2ccc(C)c([N+](=O)[O-])c2)c1 | -24% | -40% | i | 0% | ? | i
O=C1CC(c2ccc(F)cc2)Cc2nc(NCC3CCCO3)ncc21 (centres undefined) | -1% | -22% | 21µM* | 15% | -1% | i
CCc1nc2ccc(C(=O)NCCN3CCOCC3)cn2c1N(C)Cc1ccc(OC)cc1 | ? | -1% | i | 4% | 1% | i
O=C(CNS(=O)(=O)Cc1ccccc1)NNc1ccccc1 | ? | 1% | i | -3% | 4.1µM* | i
CC1=C(c2ccc(C)cc2)S(=O)(=O)N(Cc2ccc(C(=O)Nc3ccc(F)cc3C)cc2)C1=O | . | 2% | ? | 0% | . | ?
CCN(CC)C(=O)c1cccc(-c2csc(C(O)c3cccc(Cl)c3)n2)c1 (centres undefined) | ? | -24% | ? | ? | ? | i
CCOc1cc(CNCCO)cc(Br)c1OCc1ccccc1Cl | ? | -106% | 23µM* | ? | 23µM* | ?
Nc1nc(N)c2sc3nc4c(cc3c2n1)CCC4 | -11% | -34% | 21µM* | 24% | -2%[9.24 µM] | i
COc1ccc(C(C[N+](=O)[O-])c2c(C)cc3ccccn23)c(OC)c1 (centres undefined) | ? | 2% | i | 10% | ? | ?
CCOC(=O)/C=C1\SCC(=O)N1CC(=O)NC(c1ccccc1)c1ccccc1 | -1% | 17% | 6.5µM* | -9% | 9% | i
COc1ccc(OC)c(-c2nn(-c3ccccc3)cc2C(=O)N2CCc3ccccc3C2)c1 | -18% | 1% | i | -13% | ? | i
Cc1ccc(S(=O)(=O)Nc2ccc3c(c2)OCCO3)cc1 | -8% | -35% | 23µM* | ? | -20% | ?
O=c1c(N2CCc3ccccc3C2)csc2ccccc12 | . | -3% | i | -3% | . | i
CN1C(=O)C2(SCC(=O)N2c2ccc(F)cc2)c2ccccc21 (centres undefined) | . | -16% | i | -1% | . | i
CCNC(=O)c1c(NC(=O)c2nc(SC)ncc2Cl)sc2c1CCCC2 | . | -6% | i | -5% | . | ?
CS(=O)(=O)c1ccc(CNC(=O)C2(C(F)(F)F)CC(CCCO)CCCO2)cc1 (centres undefined) | 1.6µM* | -41% | ? | 4% | 5.8µM* | 5.8µM*
O=c1c2ccccc2nc2sc(Nc3cccc(N4CCNCC4)c3)nn12 | . | . | i | . | . | ?
CCN1CCc2nc3sc(C(=O)Nc4cccc(Cl)c4C)c(N)c3cc2C1 | . | -22% | 6.5µM* | -6% | . | 16µM*
SMILES | HT1080-NT tox | HepG2 tox | KB-V1 cytotox | TGFb SMAD3 inh | HT1080 IDH1KD tx | KB-3-1 tox
COc1ccc(C2=NN(C(C#N)c3ccc(OC)cc3)C(c3ccccc3)C2)cc1 (centres undefined) | -1% | -21% | 6.5µM* | -12% | -10% | 23µM*
COc1ccc(C(O)c2nc(-c3cccc(C(=O)O)c3)cs2)cc1 (centres undefined) | 18% | -4% | i | 11% | 10% | i
Clc1ccc(-c2cn3c(n2)-c2ccccc2C3)cc1Cl | -8% | -22% | 15µM* | -30% | -14% | i
O=C(C1CCCN(c2ncnc3c2nc2n3CCCCC2)C1)N1CCN(c2ccccc2)CC1 (centres undefined) | 12% | -3% | ? | 4% | 0% | i
COc1cccc(N2CCN(Cc3nc4scc(-c5ccccc5)c4c(=O)[nH]3)CC2)c1 | 13µM* | 16% | 9.2µM* | -18% | 12µM* | ?
COc1ccc(-c2cc3nc(C)n(N)c(=O)c3s2)cc1 | 4.1µM* | 2.8µM* | 4.6µM* | 31% | 5.8µM* | ?
N#Cc1ccc2[nH]cc(C3c4cc(F)ccc4C=C(c4ccsc4)N3c3ccc(C#CCCO)cc3)c2c1 (centres undefined) | ? | . | ? | . | 15µM* | ?
CCOC(=O)c1[nH]c(C)c(C(=O)NCCc2ccc(OC)cc2)c1C | 7% | 0% | 15µM* | -3% | 5% | i
CC(=O)Nc1ccc(-c2ccnc3c2CC(C(=O)NCCc2ccccc2)O3)cc1 (centres undefined) | -15% | -5% | i | 1% | 0% | i
CN(C)c1ccc(CC2CCc3ccccc32)cc1 (centres undefined) | . | -17% | i | 15% | . | i
Cc1cc(NC(=O)NC2(C(F)(F)F)Oc3ccc(Cl)cc3O2)no1 (centres undefined) | ? | -49% | 18µM* | -6% | 10µM* | ?
CCOC(=O)C1=CNS(=O)(=O)NC1CCc1ccccc1 (centres undefined) | -1% | -2% | i | 8% | 0% | i
COc1ccc(C)cc1NC(=O)CSc1nnc(-c2ccccn2)n1Cc1ccco1 | 9% | -20% | 12µM* | -3% | 3% | i
O=C(Nc1ccc2ccccc2c1)C(c1ccc(C(F)(F)F)cc1)n1c(=O)c(-c2cc3ccccc3[nH]2)nc2ccccc21 (centres undefined) | ? | . | i | . | 16µM* | i
CN(c1ccccc1C(=O)Nc1ccccc1C(=O)NCc1ccco1)S(C)(=O)=O | 2% | -3% | 15µM* | 5% | 26% | i
Cc1ccc(OC(C)C(=O)Nc2nonc2-c2ccc(Br)cc2)cc1C (centres undefined) | . | -42% | i | ? | . | i
Cc1ccc(NC(C)C(=O)N/N=C/c2ccc([N+](=O)[O-])s2)cc1 (centres undefined) | ? | -79% | i | ? | ? | ?
Cc1ccc(Cn2nc(C)c(NC(=O)c3cc(-c4ccc5c(c4)OCO5)on3)c2C)cc1 | 8.9µM* | 11µM* | i | -21% | ? | i
Cc1ccc2[nH]c(=O)c(CN(CCCN(C)C)C(=S)NCCc3ccccc3)cc2c1 | 18µM* | -74% | i | ? | 18µM* | ?
CCOc1ccc2nc(NC(=O)c3ccco3)sc2c1 | 21µM* | -52% | ? | -6% | 18µM* | i

Screening results from PubChem.
